In PubChem BioAssay (NCATS):
Records with an inconclusive call do not appear. The source made the active and inactive calls. The call rests on the fitted dose curve; in most records, active means well fitted inhibition curve with a large enough effect; inconclusive means small, poorly fitted or top-dose-only effect, or effect the other way; inactive means flat fitted curve, though single readings scatter.

experiment: qHTS for Inhibitors of Plasmodium falciparum (CP250) proliferation (AID 504320);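 further: plate controls were DMSO vehicle for no effect and 0.29 µM artemisinin control for full effect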; conditions: P. falciparum CP250 in erythrocytes, SYBR Green DNA, 72 h; series mostly up to 6.7 µM; activity change, negative = inhibition: at the top concentration
Outline: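 Erythrocytes infected with P. falciparum line (0.3% parasitemia, 2.5% hematocrit final) incubated with compounds 72 h at 37 °C, 5% CO2; SYBR Green lysis buffer added, fluorescence read next day. Normalized to 0.29 uM artemisinin and DMSO.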

Activity change, negative = inhibition, inactive:
COC(=O)C1=C(C)N(Cc2ccco2)C(=O)NC1c1ccc(Br)cc1 (stereo not drawn) -1.76%
COc1ccc2c(c1)O[C@@H](c1cccc(C(F)(F)F)c1)[C@H](OC(=O)NC1CCCC1)C2=O 2.93%
C[C@@H]1CC[C@H]2C(=O)N(Cc3ccc(Cl)cc3)C[C@@H](O)CN2[C@@H]1c1cccc(Br)c1 -0.568%
COC1=C[C@H](C(=O)N2CCCC2)[C@H](C)[C@@H](c2ccccc2)CC1=O -2.16%
COc1cc(CCN2C(=O)NC(c3ccccc3)C(C(C)=O)=C2C)cc(OC)c1OC (stereo not drawn) -1.72%
CC(CCC(=O)OC[C@H]1O[C@H](C#Cc2ccccc2)C=C[C@H]1Oc1ccc(C)cc1)=NO[C@H](C)c1cn([C@H](CO)Cc2ccccc2)nn1 -8.07%
C#CC1(O)C2C=C(OC)C(=O)C1C(c1ccccc1)C2C (stereo not drawn) 6.91%
C=CCN1c2ccccc2[C@]23CCC(=O)N(CCCOC(C)C)C2=NC(C(=O)OC)=C(C(=O)OC)[C@H]13 7.32%
Cc1cc2c(c(=O)o1)[C@H]1O[C@](c3ccsc3)(Cc3c1ccc1ccccc31)O2 1.56%
COC(=O)C1=C(C(=O)OC)[C@@H]2N(CC=C(C)C)c3ccccc3[C@@]23CCC(=O)N(CCc2ccccn2)C3=N1 6.56%
COc1cc2c(cc1OC)[C@@]1(c3ccccc3)CCCC[C@H]1[C@@H]2NC(=O)C(F)(F)F 5.8%

Potency, inactive:
CC1(OC(=O)CCc2ccccc2)C(=O)C=C2C=C(c3ccc(C#N)cc3)N(CC3CC3)C=C2C1=O (stereo not drawn)
C[C@H](NC(=O)N1CCc2nc(COc3ccccc3)c3c(c2C1)CO[C@@H](C)C3)c1ccccc1
